# Tau fluor cs: Counterscreen qHTS for Inhibitors of Tau Fibril Formation, Fluorescence Polarization; tau K18 P301L Alexa594 fluorescence, heparin fibrillization; 0.93% of 280,000 active; Potency, µM (top dose mostly 57.7 µM), inactives show at the highest dose activity change, negative = decrease; note: potency is the fitted concentration of half-maximal effect; nearly all actives have a fitted effect of over 55% in size
#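 Human tau K18 P301L (15 uM unlabeled, 0.24 uM Alexa 594-labeled) in 100 mM sodium acetate pH 7 with 20 uM heparin, 6 hr at 37 C. ThT 30 uM added, 1 hr ambient; Alexa 594 FP and total fluorescence read at 555/632 nm.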
# FBPA coupling cs: qHTS Assay for Inhibitors of Fructose-1,6-bisphosphate Aldolase from Giardia Lamblia: Coupling assay counterscreen | coupling enzyme system counterscreen, AmpLite Red fluorescence | activity change, negative = inhibition, % at 58.2 µM, hits read low | 0.67% of 290,000 active; in the data active = activity change below about -30%
#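 First, compound is pin-transferred into glyceraldehyde-3-phosphate coupling-enzyme reagent at 57.5 uM final and held 10 min at RT. Next, substrate, coupling system and AmpLite Red are added. After 20 min RT, fluorescence (525/598 nm) is read.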
# Tau fibril ThT: qHTS for Inhibitors of Tau Fibril Formation, Thioflavin T Binding; 2.1% of 270,000 active; Potency, µM (titrated, usually from 57.4 µM), without a hit: at the highest dose activity, negative = inhibition, most hits filed as inhibitors; Microtubule-associated protein tau (Homo sapiens), P10636; recombinant tau K18 P301L, heparin-induced fibrillization, ThT fluorescence; AID 1460, 2008; note: potency is the fitted concentration of half-maximal effect; nearly all actives have a fitted effect of over 55% in size
# Target sequence (P10636 561-689 P618L limits assumed): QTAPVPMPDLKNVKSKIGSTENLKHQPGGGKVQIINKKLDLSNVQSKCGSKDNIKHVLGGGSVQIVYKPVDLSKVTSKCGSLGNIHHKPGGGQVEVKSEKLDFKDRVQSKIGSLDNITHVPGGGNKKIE
#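 Using a mix of unlabeled (15 uM) and Alexa 594-labeled (0.24 uM) tau K18 P301L, heparin-triggered fibrillization over 6 hr at 37 C was scored by ThT fluorescence.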
# KDM4E inh: qHTS Assay for Inhibitors of Human Jumonji Domain Containing 2E (JMJD2E); Lysine-specific demethylase 4E (Homo sapiens), B2RXH2; JMJD2E catalytic domain, FDH-coupled NADH fluorescence (FDH is formaldehyde dehydrogenase); Potency, µM (highest dose often 57.1 µM), inactives show at the top dose activity change, negative = inhibition, actives largely listed as inhibitors; 1.6% of 230,000 active; active = well fitted inhibition curve with a large enough effect, not every such curve was filed as active; inconclusive = small, poorly fitted or top-dose-only effect, or another doubt; inactive = no such curve, though single readings can be large or run the other way;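 note: potency is the fitted concentration of half-maximal effect; 0% = wells with enzyme and -100% = buffer wells without enzyme; nearly all actives have a fitted effect of over 50% in size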
# Target sequence (B2RXH2 1-337 limits assumed): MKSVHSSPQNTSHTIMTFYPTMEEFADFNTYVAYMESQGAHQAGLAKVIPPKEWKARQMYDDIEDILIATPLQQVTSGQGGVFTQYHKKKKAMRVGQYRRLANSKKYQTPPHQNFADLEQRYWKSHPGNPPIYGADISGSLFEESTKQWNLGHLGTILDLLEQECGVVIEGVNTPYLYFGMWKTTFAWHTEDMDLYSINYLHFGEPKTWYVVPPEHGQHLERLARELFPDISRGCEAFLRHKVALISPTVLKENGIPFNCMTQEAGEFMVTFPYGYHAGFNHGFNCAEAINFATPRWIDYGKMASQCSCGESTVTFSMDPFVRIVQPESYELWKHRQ
# Tau fibril FP: qHTS for Inhibitors of Tau Fibril Formation, Fluorescence Polarization | Potency, µM (doses to about 57.7 µM), for inactives: top-dose activity, negative = inhibition, most hits filed as inhibitors | 0.39% of 280,000 active | Microtubule-associated protein tau (Homo sapiens), P10636 | AID 1468, 2008 | K18 P301L tau heparin fibrillization, Alexa594 FP, 6 h; note: potency is the fitted concentration of half-maximal effect; nearly all actives have a fitted effect of over 55% in size
#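 K18 P301L tau (15 uM unlabeled/0.24 uM Alexa 594-labeled, final) + compound + heparin 20 uM final; 100 mM NaOAc pH 7; 6 hr 37 C; ThT 30 uM final added, 1 hr RT; FP ex 555/em 632 nm.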
# * hit, by the source's call; u = inconclusive; x = no result shown; ! = not active in a repeat; [ ] = remark or other dose. Only some compounds are listed: those with a hit (about 3% of all), similar ones and a draw of the others. Unless noted, calls come from the whole dose curve; as a rule, active = well fitted curve in the direction sought with a large enough effect; inconclusive = small, poorly fitted or top-dose-only effect, or another doubt; inactive = no such curve, though single readings can be large; an effect the other way counts as inactive or inconclusive. Unless noted, % is set by controls: 0 for no effect and ±100 for the full control effect.
SMILES,Tau fluor cs,FBPA coupling cs,Tau fibril ThT,KDM4E inh,Tau fibril FP
CC1=C(C(=O)Nc2ccccc2)C(c2ccc(C(=O)O)cc2)n2nc(SCC(=O)c3ccc(C)cc3)nc2N1 (stereo unspecified),-1%,x,8%,x,3%
Cc1nn(-c2ccccc2)c2c1C(c1ccc(O)c(O)c1)N1C(=N2)C(Nc2ccccc2)=Nc2ccccc21 (stereo unspecified),14µM*[quencher],-5,u,18µM*,-10%
CCOc1c(OC(C)=O)ccc(/C=C/c2ccc3cccc(OC)c3n2)c1[N+](=O)[O-],u,0,5.6µM*,2%,u
NC(=S)N/N=C/c1cccc(O)c1O,-8%,-30,u,35µM*,-1%
CC1CCCN(c2ccc(C(=O)Nc3nnc(C4CC4)s3)cc2[N+](=O)[O-])C1 (stereo unspecified),-25%,6,4µM*,7%,u
Cc1cccc(OCC(=O)NNc2c3ccccc3nc3ccccc23)c1,14µM*[quencher],1,u,3%,8%
Oc1cccc(/C=N/Nc2cc(N3CCCC3)nc(N3CCCC3)n2)c1,16µM*[quencher],-32*,u,-24%,-1%
COc1cc(OC)cc(-c2nnc(Sc3ccc(C=O)cc3[N+](=O)[O-])o2)c1,u,-2,25µM*,-3%,-13%
CCOC1=C/C(=C/c2c(N)n3nc(-c4ccccc4)sc3nc2=O)C=CC1=O,u,3,8.9µM*,u,-5%
S=C(Nc1ccc2c(c1)OCO2)Nc1ccc2c(c1)OCO2,u,-18,25µM*,-19%,u
CC1(OC(=O)C2CCCC2)C(=O)C=C2C=C(c3ccsc3)N(c3ccc(CO)cc3)C=C2C1=O (stereo unspecified),7%[11.6 µM],-1,7%[11.5 µM],2%[11.4 µM],8%[11.6 µM]
O=C(O)c1cccc(N2C(=O)/C(=C/c3ccc([N+](=O)[O-])cc3)C=C2c2ccccc2)c1,u,15,6.3µM*,-23%,-9%
CC(C)(C)n1nnnc1C(c1cccnc1)N1CCN(c2cccc(C(F)(F)F)c2)CC1 (stereo unspecified),-7%,2,-6%,-2%,7%
NC(=O)c1sc(=S)n2c1[nH]c(=O)c1sccc12,-26%,5,11µM*,-9%,1%
COc1cc(/C=C2/C(=O)NN(c3ccc(Cl)cc3)C2=O)cc(OC)c1O,x,2,x,x,x
CC1=C/C(=C/N(C)C)C(=O)O1,-14%,-2,u,2%,u
C=CCn1c(O)c(N=NC(=O)CNC(=O)/C=C/c2ccco2)c2ccccc21,-11%,-2,20µM*,-4%,-5%
COc1cc(Cl)c(C)cc1NC(=O)c1cc(CN2CCOCC2)on1,-15%,x,-4%,x,-4%
CCOc1ccc(NC(=S)/C(=C(\[O-])c2ccc(C)c([N+](=O)[O-])c2)[n+]2ccccc2)cc1,-25%,-3,25µM*,-7%,10%
COc1cc2c(cc1OC)-c1cc3ccc4c(c3c[n+]1CC2)OCO4,-17%,-44*,16µM*,u,-9%
CCCCc1cc2c(cn1)=C(OC(=O)c1ccc(Cl)nc1)C(C)(OC(=O)CC)C(=O)C=2 (stereo unspecified),-16%[11.6 µM],0,-14%[11.5 µM],-4%[11.4 µM],-2%[11.6 µM]
COc1ccc2nc(N3C(=O)/C(=C/c4ccc(Cl)cc4)NC3=S)sc2c1,-11%,4,1.1µM*,2%,0%
COC(=O)c1ccccc1NC(=O)Cn1c(=O)n(Cc2ccccc2)c(=O)c2c(C)c(C)sc21,-16%,2,-1%,1%,-4%
COc1ccc(/C=C2/SC(=S)N(CCCC(=O)Nc3cccc(O)c3)C2=O)cc1,x,0,x,x,x
CC(C)COCC(CN(Cc1ccccc1)c1ccccc1)N1CCCC1 (stereo unspecified),-22%,0,u,14µM*!,-9%
SMILES,Tau fluor cs,FBPA coupling cs,Tau fibril ThT,KDM4E inh,Tau fibril FP
FC(F)(F)c1cccc(NC(=S)NCC2COc3ccccc3O2)c1 (stereo unspecified),u,-2,-12%,-1%,25µM*
CC(=O)Nc1ccc(C)c([N+](=O)[O-])c1,-1%,0,-2%,-2%,6%
CCOc1ccc(N(C)C(CNS(=O)(=O)c2ccccc2)c2ccccc2)cc1 (stereo unspecified),u,x,-18%,x,5%
CCc1cnc2c(c1SC(C(C)=O)C(=O)N(C)C)c(=O)n(C)c(=O)n2C (stereo unspecified),-4%,x,-16%,x,-17%
C1CCC[C@H]2CCCN3CC[C@H](CCCCCC[C@@H]4CCCN5CC[C@H](CC1)OC45)OC23,2%,x,-1%,x,-7%
CN=C(c1ccco1)n1c(=S)nc(-c2ccco2)n(C)c1=S,-22%,-16,28µM*,u,u
COc1ccc(C2C3C=CCC(C)C3C(=O)N2Cc2ccccc2)cc1Cl (stereo unspecified),x,5,x,x,x
Cc1ccc(S(=O)(=O)N(C)C)cc1NC(=O)Nc1ccccc1F,-6%,-2,-1%,-10%,-2%
Cc1cccc(NC(=O)c2nc[nH]c2C(=O)N[C@@H](CC(C)C)C(=O)OCc2ccccc2)c1,u,-2,9%,-20%,25µM*
CCCN1CCN(CCCNC(=O)Cn2c(-c3cccs3)cc3cc(Cl)ccc32)CC1,-25%,x,-10%,x,-5%
O=C(NCCCCCCNC(=O)ON=C1CCCCC1)ON=C1CCCCC1,-22%,-2,-25%,x,2%
CCC(=O)Oc1c(Sc2ccc(C)cc2)c(C)nn1-c1ccccc1,-23%,x,u,x,u
CCOC(=O)Nc1ccc2c(c1)Nc1ccccc1S2,14µM*[quencher],0,7.9µM*,6%,-13%
O=C(CSc1ccccc1)N1CCc2c([nH]c3ccccc23)C1c1ccc(Cl)cc1 (stereo unspecified),-9%,x,-1%,x,-4%
CCc1ccc(S(=O)(=O)/N=C2\C=C(Nc3cccc(C(=O)O)c3)C(=O)c3ccccc32)cc1,x,-44*,x,x,x

# Screens (PubChem BioAssay)
